From PubChem BioAssay (NCI)
“And” between values parts separate entries of the source, which are not always exact repeats. Identical values can stand only once. This is part of a sample that, as a whole, favours compounds with a hit. Of some 83,000 tested, about 20% had one in any assay.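 Note: values are percent growth. 100 is the growth of untreated cells, values between 100 and 0 indicate rising inhibition; between -100 and 0 indicates cell death.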 The source made the active and inactive calls. How the source made its calls: active means growth percent below 10; inactive means the rest.

How the values were obtained:
Assay in all cases: NCI-60 one-dose screen, 48 h (100 = growth as untreated, 0 = no growth, -100 = all killed)
Conditions in all cases: 10 µM unless noted
SK-MEL-2 melanoma = tested on: SK-MEL-2 melanoma
EKVX NSCLC = tested on: EKVX NSCLC
SN12C renal = tested on: SN12C renal
UO-31 renal = tested on: UO-31 renal
TK-10 renal = tested on: TK-10 renal
ACHN renal = tested on: ACHN renal
CAKI-1 renal = tested on: CAKI-1 renal
A498 renal = tested on: A498 renal
CCRF-CEM leukemia = tested on: CCRF-CEM leukemia
MOLT-4 leukemia = tested on: MOLT-4 leukemia

Structure (SMILES)	growth (SK-MEL-2 melanoma)	growth (EKVX NSCLC)	growth (SN12C renal)	growth (UO-31 renal)	growth (TK-10 renal)	growth (ACHN renal)	growth (CAKI-1 renal)	growth (A498 renal)	growth (CCRF-CEM leukemia)	growth (MOLT-4 leukemia)
C=CCN1C(=O)c2ccccc2C1=O	101% (inactive)	104% (inactive)	87.4% (inactive)	78.3% (inactive)	98.3% (inactive)	102% (inactive)	93.2% (inactive)	92% (inactive)	93.3% (inactive)	102% (inactive)
CC1(CO)CCCC1NCCNC1CCCC1(C)CO (stereo not drawn)	89.9% (inactive) and 110% (inactive)	101% (inactive)	98% (inactive) and 103% (inactive)	105% (inactive) and 86% (inactive)	108% (inactive)	105% (inactive) and 100% (inactive)	99.5% (inactive) and 92.3% (inactive)	102% (inactive) and 111% (inactive)	99.6% (inactive)	115% (inactive) and 104% (inactive)
COC(=O)c1cc(C(=O)OC)cc([N+](=O)[O-])c1	109% (inactive)	105% (inactive)	111% (inactive)	83.6% (inactive)	110% (inactive)	106% (inactive)	109% (inactive)	93.8% (inactive)	102% (inactive)	71% (inactive)
CC(=O)Nc1ccc(OC(C)=O)cc1	-16.6% (active) and 111% (inactive)	49.5% (inactive) and 99.5% (inactive)	20.2% (inactive) and 102% (inactive)	21.8% (inactive) and 98.6% (inactive)	42% (inactive) and 99.1% (inactive)	26.8% (inactive) and 110% (inactive)	17.8% (inactive) and 98.8% (inactive)	-40.5% (active) and 65.6% (inactive)	6.69% (active) and 106% (inactive)	15.2% (inactive) and 117% (inactive)
COc1ccc(C(=O)C(O)c2ccc(OC)cc2)cc1 (stereo not drawn)	111% (inactive) and 108% (inactive)	107% (inactive) and 110% (inactive)	113% (inactive) and 112% (inactive)	89.1% (inactive) and 90.7% (inactive)	102% (inactive) and 107% (inactive)	109% (inactive) and 112% (inactive)	104% (inactive) and 100% (inactive)	97.4% (inactive) and 104% (inactive)	108% (inactive) and 105% (inactive)	107% (inactive) and 100% (inactive)
CCC(C)(O)CCC(C)(O)CC (stereo not drawn)	116% (inactive)	99.4% (inactive)	108% (inactive)	91% (inactive)	103% (inactive)	111% (inactive)	101% (inactive)	114% (inactive)	101% (inactive)	102% (inactive)
Cn1c(N)c(N=O)c(=O)n(C)c1=O	108% (inactive) and 102% (inactive)	97.4% (inactive) and 95.9% (inactive)	109% (inactive) and 93.8% (inactive)	82% (inactive) and 92.5% (inactive)	120% (inactive) and 92.8% (inactive)	109% (inactive)	102% (inactive)	99% (inactive) and 78% (inactive)	106% (inactive) and 116% (inactive)	93.9% (inactive) and 117% (inactive)
Cc1cc(=NO)cc(C)n1O	113% (inactive)	105% (inactive)	100% (inactive)	101% (inactive)	84.7% (inactive)	117% (inactive)	109% (inactive)	93.9% (inactive)	80.9% (inactive)	96.6% (inactive)
Cc1cc(Cl)nc(Nc2ccccc2)n1	106% (inactive)	93.8% (inactive)	96.1% (inactive)	102% (inactive)	94.4% (inactive)	98.9% (inactive)	78.7% (inactive)	93.3% (inactive)	99.3% (inactive)	94.8% (inactive)
CC1=CC(=O)c2cccc(NC3=NCCO3)c21	93.8% (inactive)	98.9% (inactive)	95.1% (inactive)	86.5% (inactive)	98.3% (inactive)	98.7% (inactive)	94.2% (inactive)	110% (inactive)	108% (inactive)	111% (inactive)
O=C(O)c1cc(=O)[nH]c(=O)[nH]1	111% (inactive) and 65.2% (inactive)	93.6% (inactive) and 115% (inactive)	98.7% (inactive) and 98.5% (inactive)	78.8% (inactive) and 42.2% (inactive)	106% (inactive) and 135% (inactive)	94.7% (inactive) and 95.2% (inactive)	94.9% (inactive) and 119% (inactive)	94.3% (inactive) and 71.1% (inactive)	105% (inactive) and 74.4% (inactive)	98.5% (inactive) and 91.5% (inactive)
Cn1c(-c2ccccc2)cc(=O)cc1-c1ccccc1	10.8% (inactive)	121% (inactive)	92.6% (inactive)	79% (inactive)	91.5% (inactive)	0.204% (active)	83.6% (inactive)	106% (inactive)	79.8% (inactive)	81.4% (inactive)
CN(C)CC(CN(C)C)C(O)c1ccccc1 (stereo not drawn)	94.4% (inactive)	96.1% (inactive)	103% (inactive)	96.1% (inactive)	89.5% (inactive)	105% (inactive)	98.2% (inactive)	109% (inactive)	104% (inactive)	106% (inactive)
CC(=O)Nc1cscc1NC(C)=O	139% (inactive)	73.2% (inactive)	89.1% (inactive)	93.3% (inactive)	97.8% (inactive)	96.3% (inactive)	73.1% (inactive)	92.9% (inactive)	89.2% (inactive)	111% (inactive)
CCC/C(=N/NC(N)=O)c1ccco1	94.8% (inactive)	89.7% (inactive)	93% (inactive)	90.6% (inactive)	88.3% (inactive)	94.9% (inactive)	92.7% (inactive)	68.1% (inactive)		80.3% (inactive)
OCc1cccc(F)c1	2.28% (active)	106% (inactive)	83.6% (inactive)	75.1% (inactive)	96.5% (inactive)	-0.315% (active)	34.2% (inactive)	111% (inactive)		83.5% (inactive)
Cc1c(Cl)c(C)c(Cc2c(C)c(Cl)c(C)c(Cl)c2O)c(O)c1Cl	1.72% (active)	3.88% (active)	8.8% (active)	7.71% (active)	25.1% (inactive)	3.3% (active)	4.14% (active)	-21.6% (active)	26.5% (inactive)	16.5% (inactive)
Cc1cnc(N)s1	102% (inactive)	94.2% (inactive)	97.2% (inactive)	81.6% (inactive)	114% (inactive)	96.2% (inactive)	96.9% (inactive)	103% (inactive)	99.4% (inactive)	103% (inactive)
